Screens (PubChem BioAssay)
Most compounds without a hit are left out; they make up all but 7.4% or so of the library.
Rab9 promoter act: qHTS Assay for Rab9 Promoter Activators; Huh7 Rab9 promoter-luciferase reporter, luminescence, 24 h; Potency, µM (series often up to 9.22 µM), inactives show top-dose activation, negative = inhibition, usual class: activators; actives 2.8% (n = 320,000); note: % of control where 0% means no effect; nearly all actives have a fitted effect of over 60% in size
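Cells were plated at 1500 per well in reduced-serum medium with 10% FBS and left 2 h. Compound in DMSO was then added for 24 h at 37 °C. Reporter signal was read by luminescence after 10 min with luciferase detection reagent.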
FLuc counter: qHTS profiling assay for firefly luciferase inhibitor/activator using purifed enzyme and Km concentrations of substrates (counterscreen for miR-21 project); purified FLuc, Km substrates, luminescence inhibition; Potency, µM (top dose mostly 57.5 µM), without a hit: top-dose activity change, negative = inhibition, hits mostly inhibitors; actives 6.9% (n = 360,000);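 note: plate controls were vehicle for no effect and reference inhibitor for full effect; nearly all actives have a fitted effect of over 55% in size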
Target sequence (P08659 whole entry, looked up): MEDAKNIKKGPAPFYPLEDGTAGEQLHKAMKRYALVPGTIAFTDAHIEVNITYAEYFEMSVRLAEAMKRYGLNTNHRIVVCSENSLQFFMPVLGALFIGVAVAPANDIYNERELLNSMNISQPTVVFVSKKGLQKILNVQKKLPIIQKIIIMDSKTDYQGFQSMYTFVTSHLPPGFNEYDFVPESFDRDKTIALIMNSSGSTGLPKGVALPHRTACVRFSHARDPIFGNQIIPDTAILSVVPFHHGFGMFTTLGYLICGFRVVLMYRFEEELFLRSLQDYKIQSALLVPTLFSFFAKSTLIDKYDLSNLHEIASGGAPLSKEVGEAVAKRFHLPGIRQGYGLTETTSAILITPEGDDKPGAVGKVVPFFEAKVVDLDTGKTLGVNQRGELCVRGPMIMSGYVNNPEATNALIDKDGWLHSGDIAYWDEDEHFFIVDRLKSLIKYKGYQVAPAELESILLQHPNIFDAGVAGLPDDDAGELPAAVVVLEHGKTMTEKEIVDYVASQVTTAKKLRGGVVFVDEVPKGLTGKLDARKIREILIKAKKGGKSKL
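Purified P. pyralis luciferase (10nM final) with 10uM D-luciferin and 10uM ATP (Km levels) in 50mM Tris acetate pH 7.5, 10mM Mg acetate, 0.01% Tween-20, 0.05% BSA; qHTS 6-point titration, ~60 µM downward; luminescence read.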
p53 reactivator: qHTS assay for re-activators of p53 using a Luc reporter. H1299 p53-A138V BP100-luciferase reporter, luminescence, 24 h. Potency, µM (doses to about 92.2 µM), for the others: at the top dose activity change, positive = activation, actives largely listed as activators. actives 0.063% (n = 320,000). AID 504706, 2011; note: % of control where 0% means no effect; nearly all actives have a fitted effect of over 45% in size
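p53-null H1299 cells stably carrying temperature-sensitive p53-A138V and a BP100-luciferase reporter were pinned with compounds (4-point, 1:5 series) and held 24 hrs at 37 deg C. Luminescence was read 10 min after detection reagent.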
SMN2 splice enh: qHTS Assay for Enhancers of SMN2 Splice Variant Expression; HEK293 SMN2-luciferase splicing reporter, luminescence, 30-36 h; Potency, µM (series often up to 46.1 µM), for inactives: at the top dose activity change, positive = activation, usual class: activators; actives 2.8% (n = 210,000); AID 1458, 2008; note: % of control where 0% means no effect; nearly all actives have a fitted effect of over 55% in size
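HEK293 cells carry an SMN2 minigene-luciferase reporter in which exon 7 inclusion puts luciferase in frame. Cells were seeded at 2000 cells/well, attached for 10-12 hours, then exposed to compounds for 30-36 hours at 37C before ONE-Glo luminescence.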
NPC1 prom act: qHTS Assay for NPC1 Promoter Activators; Huh7 NPC1 promoter luciferase reporter, 24 h; Potency, µM (highest dose often 9.22 µM), for inactives: at the top dose activation, most hits filed as activators; actives 2.4% (n = 320,000); AID 485313, 2010; note: % of control where 0% means no effect; nearly all actives have a fitted effect of over 60% in size
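Quantitative HTS used a cell-based reporter: Huh7 cells stably bearing the NPC1 promoter upstream of luciferase were treated with compounds for 24 h, and promoter activation was read as luminescence.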
ELG1 genotox: qHTS screen for small molecules that induce genotoxicity in human embryonic kidney (HEK293T) cells expressing luciferase-tagged ELG1; actives 1.3% (n = 330,000); Potency, µM (doses to about 46 µM), for inactives: at the highest dose activity change, positive = activation, actives largely listed as activators; HEK293T ELG1-luciferase reporter, luminescence, 16 h; note: % of control where 0% means no effect; nearly all actives have a fitted effect of over 60% in size
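Luminescence read-out: rising ELG1-luciferase signal, reflecting elevated ELG1 protein under genetic stress, flags genotoxic compounds. Cells were treated for 16 hr at 37 °C before ONE-Glo detection.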
Active calls of the source: *; ? = inconclusive; . = no result shown; [ ] = another dose, or the depositor's remark. Calls come from the whole dose curve; as a rule, active = well fitted curve in the direction sought with a large enough effect; inconclusive = small, poorly fitted or top-dose-only effect, or another doubt; inactive = no such curve, though single readings can be large; an effect the other way counts as inactive or inconclusive. Potency is the fitted concentration of half-maximal effect.

SMILES	Rab9 promoter act	FLuc counter	p53 reactivator	SMN2 splice enh	NPC1 prom act	ELG1 genotox
Cc1cc(N2CC(C(=O)Nc3nccs3)CC2=O)ccc1C(C)C (stereo not given)	13%	11µM*	-13%	.	1%	-4%
Cc1cnc(C(=O)Nc2ccc(F)cc2)cn1	?	24µM*	4%	13µM*	2.5µM*	?
CC(=O)NCCOc1ccc2oc3ccccc3c2c1	.	17µM*	.	5%	.	.
O=C(NCCCO)c1ccc2[nH]c3ccccc3c2c1	1%	24µM*	-6%	12%	1%	11%
CCN(c1ccccc1)S(=O)(=O)c1cc(Br)cc2c1N(C(=O)C1CC1)CC2	.	-10%	.	-1%	.	.
CCOC(=O)c1sc(=NC(=O)c2ccco2)n(C)c1C	?	15µM*	?	14µM*	-12%	4%
O=C(c1csnn1)N1CCC2(CC1)CN(C(c1ccccc1)c1ccccc1)C2	.	.	.	-7%	.	.
COc1ccc(-n2c(O)c(/C=C3\C=Nc4ccccc43)c(=O)[nH]c2=O)cc1	6%	2%	8%	.	8%	-1%
CN(C)/C=C/C(=O)c1ccc(Cl)cc1	13%	?	9%	-14%	19%	6%
COc1ccc(-c2cc(C(=O)Oc3ccccc3)c3cc(C)ccc3n2)cc1	.	4%	.	-6%	.	.
[N-]=[N+]=NC[C@H](Cc1ccccc1)N1CC[C@@H](NC(=O)OCc2ccccc2)CCC1=O	-1%	0%	.	.	-3%	-5%
Cc1ccc(C)c(N=Nc2ccc(O)c3ncccc23)c1	8%	11µM*	13%	-96%	?	?
O=C1CCc2cc(S(=O)(=O)NCc3ccccc3Cl)cc3c2N1CC3	-1%	2%	5%	.	-1%	14%
O=C(COc1ccc(Cl)cc1Cl)Nc1ccc(C(=O)Nc2ccccc2C(=O)O)cc1	6%	-15%	?	.	7%	-17%
CCCCN(C)CCCNC(=O)CN1C(=O)COc2ccc(S(=O)(=O)N3CCC(C)CC3)cc21	.	-1%	.	-2%	.	.
COc1cc(/C=N/Nc2ccc(Cl)c(C(=O)O)c2)ccc1OC(=O)c1ccccc1F	24%	17µM*	-3%	.	?	14%
C(=C\c1nc(-c2ccncc2)no1)/c1ccccc1	-14%	-2%	4%	.	-3%	-1%
Nc1ccccc1SCC(=O)Nc1ccc2c(c1)OCCO2	3.2µM*	19µM*	?	.	2.2µM*	?
COc1ccc(OC)c(NC(=O)CSc2nccn2Cc2ccco2)c1	2%	15µM*	-5%	.	4%	5%
Cc1ccc(NC(=O)Cn2c(=O)n(Cc3nc(-c4ccccc4)no3)c(=O)c3ccccc32)c(C)c1	.	-8%	.	.	.	.
CCOC(=O)c1c(N)sc(C(O)(C(F)(F)F)C(F)(F)F)c1-c1ccccc1	0%	0%	3%	-26%	-1%	12%
Cc1sc2ncnc(Nc3ccc(O)cc3)c2c1C	2%	-11%	1%	.	0%	7%
Cc1cc(-c2cn3ccccc3n2)c(C)n1-c1ccccc1	1.1µM*	0.76µM*	23%	5.6µM*	1.6µM*	15%
O=C(O)CN1C(=O)/C(=C\C(Br)=C\c2ccccc2)SC1=S	14%	9.5µM*	?	.	8%	?
CC(=O)N1CCC[C@@]2(CCN(Cc3ccccc3)C2)C1	.	.	.	-8%	.	.
SMILES	Rab9 promoter act	FLuc counter	p53 reactivator	SMN2 splice enh	NPC1 prom act	ELG1 genotox
Nc1nc(N)nc(-c2cc(F)ccc2O)n1	-2%	?	30%	.	?	8%
O=C(COC(=O)/C=C/c1ccc(C(F)(F)F)cc1)NCc1ccco1	-2%	-24%	19%	.	-7%	10%
Cc1ccc(NC(=O)CC2Sc3ccccc3NC2=O)c(Br)c1 (stereo not given)	.	-5%	.	-2%	.	.
COc1ccc2oc(C(=O)Nc3nc4ccccc4[nH]3)c(C)c2c1	0.32µM*	0.43µM*	?	.	0.35µM*	?
CCOC(=O)c1sc(NC(=S)NC(=O)C2CC2)cc1C	-5%	2%	5%	.	0%	?
O=C(CCc1nc(-c2ccccc2)no1)NC1CCCCCC1	0%	0%	9%	.	2%	-1%
CCOc1ccc(CNC(=O)c2ccc(CSc3nc4ccncc4n3Cc3ccc(F)cc3)cc2)cc1	.	-9%	.	-20%	.	.
CCc1ccc(CCC(=O)Nc2ccccc2C(=O)O)o1	?	19µM*	?	?	?	?
Cc1cccc(-n2ccnc2SCC(=O)Nc2nccs2)c1	3.5µM*	?	?	.	?	15%
O=C1CCC(C(=O)N2CCc3c(Cl)cccc3C2)CN1CCCN1CCOCC1 (stereo not given)	-1%	0%	-2%	.	0%	0%
O=c1c2ccccc2oc2ccc(NCCCN3CCOCC3)cc12	2.8µM*	8.5µM*	16%	.	2.8µM*	?
CCOC(=O)c1sc(=NC(=O)c2ccc(Cl)s2)n(C)c1C	?	0.67µM*	7%	7.9µM*	?	1.2µM*
Cc1[nH]c2ccccc2c1C1(O)C(=O)N(Cc2ccccc2)c2ccc(Br)cc21 (stereo not given)	.	-9%	.	-1%	.	.
O=C(CCNc1ccc(Cl)cc1)c1cccs1	?	?	16µM*	29%	18%	?
CCCC(=O)OC(=O)CCC	.	.	.	-1%	.	.
CCCCNC(=O)c1cccc(NC(=O)c2nsc3ccccc23)c1	.	4.8µM*	.	.	.	.
CC1=NN(C(N)=S)C(=O)C1N=Nc1ccccc1Cl (stereo not given)	15%	?	.	.	17%	9%
Cc1nn(C)cc1CNC(=O)C1(C)CC1(Cl)Cl (stereo not given)	-3%	4%	12%	3%	-2%	1%
Cc1ccc(-n2c(C)cc(C(=O)Cn3nc(C(=O)O)c4ccccc4c3=O)c2C)cc1	8%	5.4µM*	10%	.	0%	4%
CC(C)(C)c1ccc(OC(=O)c2cccnc2)cc1	-1%	12µM*	-4%	12%	-6%	2%
COC(=O)CSc1nnc(-c2sc3ccccc3c2Cl)o1	4%	5.4µM*	-21%	-10%	-6%	-2%
COc1ccccc1NC(=O)Nc1ccc(Cc2ccncc2)cc1	13%	17µM*	8%	-3%	5%	6%
CCCCOC(=O)n1c(=S)oc2cc(Cl)ccc21	-6%	17µM*	10%	-11%	0%	1%
